GDH-TPI counter-1 – GDH-TPI coupling enzyme inhibitors, primary screen, artefact control for M. tuberculosis FBA inhibitor project, biochemical, absorbance, full deck | inhibition, % at 4.8 µM | 1.2% of 360,000 active | GDH-TPI coupled enzyme counterscreen, NADH absorbance;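 also: 0% = DMSO wells and 100% = wells lacking the enzyme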
CCHFV vOTU inh – CCHFV vOTU protease inhibitors, primary screen, biochemical, Pep-AMC substrate, fluorescence. inhibition, % at 11.5 µM. AID 651958, 2012. 0.55% of 370,000 active. Crimean-Congo hemorrhagic fever virus L polyprotein viral ovarian tumor (vOTU) protease …; also: 0% = vehicle wells with enzyme and 100% = no enzyme wells
Mtb bLac sens – beta-lactam sensitization of Mtb H37Rv, H37Rv. inhibition, % at 25 µM. M. tuberculosis H37Rv growth with meropenem, percent inhibition. AID 434955, 2010. 0.27% of 330,000 active; call rule not given here;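 also: growth measured after seven days incubation then overnight dye step; 0% = bacteria only wells and 100% = bacteria with antibiotic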
Mtb FBA inh – Mtb FBA enzyme inhibitors, primary screen, biochemical, fluorescence, strain H37Rv | purified M. tuberculosis FBA, fluorescence read-out | inhibition, % at 1 µM | 2.3% of 360,000 active | Fructose-bisphosphate aldolase (Mycobacterium tuberculosis (strain ATCC 25618 / H37Rv)), …; in the data active = inhibition above about 27%;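 also: 0% = vehicle and 100% = reference inhibitor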
Target sequence (P9WQA3 whole entry, looked up): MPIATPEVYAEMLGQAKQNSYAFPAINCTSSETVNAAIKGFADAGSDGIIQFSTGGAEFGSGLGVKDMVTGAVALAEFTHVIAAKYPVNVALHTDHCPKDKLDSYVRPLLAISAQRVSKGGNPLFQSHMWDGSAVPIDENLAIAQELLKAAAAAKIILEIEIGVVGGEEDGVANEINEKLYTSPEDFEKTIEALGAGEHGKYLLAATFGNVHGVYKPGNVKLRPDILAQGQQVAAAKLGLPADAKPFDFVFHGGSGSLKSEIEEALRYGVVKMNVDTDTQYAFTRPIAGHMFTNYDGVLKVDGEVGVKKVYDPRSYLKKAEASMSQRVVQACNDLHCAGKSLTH
MazF activator – activators of E. coli MazEF toxin-antitoxin RNase, primary screen, biochemical, fluorescence, uHTS. FAM/BHQ RNA-DNA oligo cleavage fluorescence, 5 h. activation, % at 20 µM. 0.32% of 350,000 active. AID 504720, 2011; in the data active = activation above about 50%
Target sequence (P0AE70 whole entry, looked up): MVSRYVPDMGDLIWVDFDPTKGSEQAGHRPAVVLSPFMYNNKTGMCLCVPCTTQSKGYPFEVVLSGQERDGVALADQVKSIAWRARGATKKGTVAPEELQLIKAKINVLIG
Mtb FBA confirm – M. tuberculosis aldolase blockers, biochemical, fluorescence, strain H37Rv, confirmation; purified M. tuberculosis FBA, fluorescence read-out; shares compounds with Mtb FBA inh; 78% of 5,600 active; inhibition, % at 1 µM; in the data active = inhibition above about 27%;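 also: 0% = vehicle wells and 100% = reference inhibitor wells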
GDH-TPI counter-2 – GDH-TPI coupling enzyme inhibitors, artefact control for M. tuberculosis FBA inhibitor project, biochemical, fluorescence, high throughput; shares compounds with Mtb FBA inh; GDH-TPI coupled enzyme counterscreen; inhibition, % at 1 µM; 81% of 5,600 active; in the data active = inhibition above about 10%
GDH-TPI DR – GDH-TPI coupling enzyme inhibitors, dose response, artefact control for M. tuberculosis FBA inhibitor project, biochemical, fluorescence, IC50; AID 652145, 2013; shares compounds with Mtb FBA inh; IC50, µM; GDH-TPI coupled enzyme assay, artifact counterscreen; 79% of 170 active; call rule not given here
The depositor's hits bear a star; nt = not tested or not shown; + = active, no number. Sampled rows, rich in hits. Any-hit rate of the full collection: about 4%. Rule as the data show it, unless noted: active = inhibition above about 30%; inactive = the rest.

SMILES	GDH-TPI counter-1	CCHFV vOTU inh	Mtb bLac sens	Mtb FBA inh	MazF activator	Mtb FBA confirm	GDH-TPI counter-2	others
O=C(N/N=C/c1cc2c(cc1[N+](=O)[O-])OCO2)c1ccc2c(c1)OCO2	-4	17	2	0	10	nt	nt
COc1ccc2c(C)c(CC(=O)N3C[C@H]4C[C@@H](C3)c3cccc(=O)n3C4)c(=O)oc2c1OC	21	-16	-3	30*	1	-1	0
Nc1c(C(=O)C2CC2)sc2nc(-c3cccs3)cc(C(F)(F)F)c12	2	-74	2	57*	+	44*	30*
Cc1c(OCC(=O)N[C@H](C(=O)O)c2ccccc2)ccc2c3c(c(=O)oc12)CCCC3	11	-15	-1	31*	7	6	-4
Cc1cc(C)c(NC(=O)c2cn3c4c(c(N5CCN(C)CC5)c(F)cc4c2=O)OCC3C)c(C)c1 (stereo not given)	6	-13	-5	28*	18	+	+
COCCCNC(=O)C[C@H]1C[C@@]2(C(=O)OC)C(=C[C@H](COCc3ccccc3)O[C@@H]2C)N(Cc2ccc3c(c2)OCO3)C1=O	nt	1	nt	nt	nt	nt	nt
Cc1ccn2c(c1)nc(=O)c1cc(S(=O)(=O)N3CCCCC3)ccc12	15	-46	-1	54*	2	45*	39*
CCOC(=O)[C@@]12CN(C(=O)OC(C)(C)C)CC=C1N(Cc1ccc(OC)cc1)C(=O)[C@H]2CC(=O)NCC12CC3CC(CC(C3)C1)C2	nt	23	nt	nt	nt	nt	nt
CNc1nc(NCc2ccccc2)c2sccc2n1	6	13	nt	7	nt	nt	nt
COC(=O)Cc1c[nH]c2cccc(OCC(O)CN(Cc3ccccc3)C(C)C)c12 (stereo not given)	-3	3	-3	29*	0	25	25*
CC(=O)n1c(-c2ccccc2)c(-c2ccccc2)n(C)c1=O	-4	-9	-4	50*	-2	78*	50*
Oc1ccc(N2CCN(Cc3nc4ccccc4[nH]3)CC2)cc1	-7	-11	-7	1	5	nt	nt
CCCc1cc(C(=O)O)c2ccccc2n1	1	nt	-12	2	2	nt	nt
CCN(CC)CCN1C2=C(C(=O)CC(C)(C)C2)C(c2cccc(F)c2)C2=C1CC(C)(C)CC2=O	14	-55	-6	83*	4	+	200*
CCOC(=O)Nc1c2ccccc2nc2ccccc12	12	-120	5	95*	8	114*	77*
CNC12CCc3cc(OC)c(OC)c(c31)-c1cc3c(cc1C2)OCO3 (stereo not given)	nt	23	nt	nt	nt	nt	nt
COc1ccc2c(CC(=O)N[C@@H](Cc3ccccc3)C(=O)O)cc(=O)oc2c1	18	-48	5	101*	1	100*	86*
C/C=C(/C)C(=O)O[C@H]1[C@@H](O)c2c(ccc3ccc(=O)oc23)OC1(C)C	20	-13	-2	34*	1	93*	79*
CC1CCC2(CC1)CCN(CCCOC(=O)Nc1cccc(C(F)(F)F)c1)C2=O (stereo not given)	nt	19	nt	nt	nt	nt	nt
COc1ccc(-n2c(COc3ccccc3)nnc2SCC(=O)Nc2ccc(OCc3ccccc3)cc2)cc1	nt	15	nt	nt	nt	nt	nt
Cc1cc(O)ccc1N/C=C1\CCCC1=O	30	2	7	-3	-4	nt	nt
CCN(CC)CCNC(=O)Cn1c(-c2ccccn2)nc2ccccc21	1	-12	0	37*	6	145*	121*
Cc1oc2cc(O)ccc2c(=O)c1Oc1ccc2ccccc2c1	4	-77	8	111*	1	53*	38*
O=c1c2cc3cccnc3nc2ncn1Cc1cccs1	nt	-13	nt	nt	nt	nt	nt
COc1ccc2nc(/C=N/NC(=O)[C@H](CCSC)NC(=O)OC(C)(C)C)ccc2c1	32*	-79	-1	60*	3	53*	56*
SMILES	GDH-TPI counter-1	CCHFV vOTU inh	Mtb bLac sens	Mtb FBA inh	MazF activator	Mtb FBA confirm	GDH-TPI counter-2	others
CN(C)c1nnc(-c2ccc(Cl)cc2)o1	-5	-9	-4	66*	-5	+	+
O=C(CCCCCN1C(=O)C2C3C=CC(C3)C2C1=O)Nc1ccc(Cl)cc1 (stereo not given)	nt	1	nt	nt	nt	nt	nt
CC(=O)Nc1ccc(-c2ccnc3c2CC(C)(C(=O)NCc2ccc(N(C)C)cc2)O3)cc1 (stereo not given)	4	-3	nt	3	nt	nt	nt
Cc1ccc(S(=O)(=O)N(C)C)cc1NC(=O)C1CCCCN1S(=O)(=O)c1ccccc1 (stereo not given)	3	4	-11	106*	-8	132*	108*
O=C(c1cc2c(=O)n3ccccc3nc2s1)N1CCN(Cc2ccc3c(c2)OCO3)CC1	10	-99	-7	96*	3	22	-6	GDH-TPI DR=2.3*
O=C(Nc1ccc(Cl)cn1)c1cccc(S(=O)(=O)N2CCCCCC2)c1	-1	2	nt	0	-2	nt	nt
COc1cccc(CO[C@H]2C=C[C@@H](c3ccccc3)O[C@@H]2CO)c1	nt	0	nt	nt	nt	nt	nt
CCN(CC)S(=O)(=O)c1ccc(C(=O)OCC(=O)Nc2ccc(-c3nc4ccc(C)cc4s3)cc2)cc1	18	-24	-5	28*	-23	-2	-2
COC(=O)[C@]12C[C@H](CC(=O)N3CCCCC3)C(=O)N(CCC3=CCCCC3)C1=C[C@H](C1CCCC1)O[C@@H]2C	nt	16	nt	nt	nt	nt	nt
Cc1c(C)c2ccc(OCC(=O)NC(Cc3ccc(Cl)cc3)C(=O)O)cc2oc1=O (stereo not given)	7	-34	-9	96*	0	116*	79*
Nc1nccnc1C(=O)OCC(=O)NCCc1ccc(S(N)(=O)=O)cc1	10	-71	-7	88*	-31	100*	91*
O=c1cc(Nc2ccc3c(c2)OCCO3)[nH]c(=O)n1-c1ccc(Cl)cc1	6	2	2	33*	-10	78*	69*
O=S(=O)(CC1NCc2ccccc21)NCCc1ccccc1 (stereo not given)	nt	16	nt	nt	nt	nt	nt
O=C(NC1CCCCN(Cc2cccc(C(F)(F)F)c2)C1=O)c1ccc(Cl)c(Cl)c1 (stereo not given)	nt	10	nt	nt	nt	nt	nt
c1csc(-c2nc3ccccn3c2NC2CCCCC2)c1	8	-49	1	43*	-9	1	-4
Cc1cccn2c(=O)c3cc(C(=O)NC4CCCC4)sc3nc12	17	-103	7	91*	8	66*	51*
CCCC(C)C(=O)NC1CCCCN(Cc2ccc(C)cc2)C1=O (stereo not given)	nt	4	nt	nt	nt	nt	nt
Cc1cc2oc(=O)c3c(c2cc1OC(=O)c1ccco1)CCCC3	14	2	0	4	-3	nt	nt
